Experimental data as given in PubChem BioAssay (NCI).
The panel holds about 83,000 compounds, 20% with a hit somewhere; the sample as a whole holds those more often.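 Percent growth is the endpoint: 0 to 100 indicates growth inhibition (40 means 60% inhibition), 0 means no net growth, and negative values indicate cell death.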 Values without a mark were called inactive. Activity calls are given as the source filed them. How the source made its calls: active means growth percent below 10; inactive means the rest.

Experiments:
Experiment in all cases: NCI-60 one-dose screen, 48 h (100 = growth as untreated, 0 = no growth, -100 = all killed)
Settings in all cases: 10 µM unless noted
SK-MEL-2 melanoma = tested on: SK-MEL-2 melanoma
EKVX NSCLC = tested on: EKVX NSCLC
SN12C renal = tested on: SN12C renal
UO-31 renal = tested on: UO-31 renal
ACHN renal = tested on: ACHN renal
CCRF-CEM leukemia = tested on: CCRF-CEM leukemia
MOLT-4 leukemia = tested on: MOLT-4 leukemia
TK-10 renal = tested on: TK-10 renal
CAKI-1 renal = tested on: CAKI-1 renal
A498 renal = tested on: A498 renal

CCNS(=O)(=O)c1ccc(C)cc1
growth (SK-MEL-2 melanoma): 116% | growth (EKVX NSCLC): 106% | growth (SN12C renal): 98.5% | growth (UO-31 renal): 97.3% | growth (ACHN renal): 96.4% | growth (CCRF-CEM leukemia): 89.7% | growth (MOLT-4 leukemia): 95.9%

COc1ccc(-c2nc3ccc(Cc4ccc5nc(-c6ccc(OC)cc6)[nH]c5c4)cc3[nH]2)cc1
growth (SK-MEL-2 melanoma): 41.2% | growth (SN12C renal): 42.4% | growth (UO-31 renal): 89.3% | growth (TK-10 renal): 75.1% | growth (ACHN renal): 85.4% | growth (CAKI-1 renal): 56.3% | growth (A498 renal): 102% | growth (CCRF-CEM leukemia): 13.4% | growth (MOLT-4 leukemia): 43.7%

O=C1OC(c2ccc(-c3ccccc3)cc2)=C/C1=C/c1c(Cl)cccc1Cl
growth (SK-MEL-2 melanoma): 105% | growth (EKVX NSCLC): 86% | growth (SN12C renal): 95.3% | growth (UO-31 renal): 81.1% | growth (ACHN renal): 105% | growth (A498 renal): 93.5% | growth (CCRF-CEM leukemia): -14% (active) | growth (MOLT-4 leukemia): 97.8%

COc1ccc(-c2n[nH]nc2-c2cc(OC)c3c(c2)OCO3)cc1
growth (SK-MEL-2 melanoma): 6.64% (active) | growth (SN12C renal): 23% | growth (UO-31 renal): 20.1% | growth (TK-10 renal): 47.7% | growth (ACHN renal): 29.6% | growth (CAKI-1 renal): -2.7% (active) | growth (A498 renal): -9.3% (active) | growth (CCRF-CEM leukemia): -4.86% (active) | growth (MOLT-4 leukemia): -15.3% (active)

COc1cc(-c2nc(-c3nc4cc(C(=O)c5ccccc5)ccc4[nH]3)cc3c2[nH]c2ccccc23)cc(OC)c1OC
growth (SK-MEL-2 melanoma): 87.3% | growth (SN12C renal): 89.5% | growth (UO-31 renal): 73.2% | growth (TK-10 renal): 106% | growth (ACHN renal): 87.2% | growth (CAKI-1 renal): 84% | growth (A498 renal): 105% | growth (CCRF-CEM leukemia): 57.2% | growth (MOLT-4 leukemia): 63%

C[C@@H](C[C@H](CC1CC1)c1ccccc1)c1ccc2ccccc2c1
growth (SK-MEL-2 melanoma): 109% | growth (EKVX NSCLC): 101% | growth (SN12C renal): 103% | growth (UO-31 renal): 90.1% | growth (ACHN renal): 106% | growth (CAKI-1 renal): 92.9% | growth (A498 renal): 100% | growth (CCRF-CEM leukemia): 96.4% | growth (MOLT-4 leukemia): 105%

COS(=O)(=O)CCN(CCOS(C)(=O)=O)S(C)(=O)=O
growth (SK-MEL-2 melanoma): 78.9% | growth (SN12C renal): 98.1% | growth (UO-31 renal): 86.7% | growth (TK-10 renal): 96.7% | growth (ACHN renal): 92.9% | growth (CAKI-1 renal): 96.8% | growth (A498 renal): 115%
